Laboratory results as given in PubChem BioAssay.

Tested on: Human papillomavirus type 1a protein E7 (residues 44-93)
Experiment: small molecules binding HPV E7 44-93 – biochemical, small-molecule microarray, residues 44-93, 635 nm fluorescence, primary screen (AID 1108);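 further: E7 fragment applied at 1 µg/mL in TBST for 1 h at 4 C; score combines spot fluorescence with its signal to noise ratio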
Conditions: fluorescence 635 nm, higher = more signal

SMILES | composite z-score
O=C(O)[C@@H]1[C@@H]2C(=O)N(c3ccccc3)C(=O)[C@@H]2C[C@@H]1Sc1ccccc1 | -0.933
COCCOC(=O)N1C(=O)[C@@]2(c3cc(C#CCNC(N)=O)ccc31)[C@H](C(N)=O)[C@H]1C(=O)O[C@H](c3ccccc3)[C@H](c3ccccc3)N1[C@@H]2c1ccccc1OCCO | 0.989
COC(=O)[C@@]1(Cc2ccc(OC)cc2)[C@H]2c3cc(C(=O)N4CCCC4)n(CCO)c3C[C@H]2CN1C(=O)c1ccccc1 | 1.1
C[N+](C)(C)CCCCCCNC(=O)[C@@H]1C[C@@H]2C(=O)N3CCC[C@H]3C(=O)N2[C@@H]1c1ccc(O)cc1 | 0.279
O=C1O[C@@H](c2ccccc2)[C@@H](c2ccccc2)N2[C@@H](c3ccc(O)cc3)[C@]3(C(=O)Nc4ccc(C#CCCO)cc43)[C@@H](C(=O)N3CCN(c4ncccn4)CC3)[C@H]12 | 0.99
CC(C)c1ccc(NN2C(C(O)c3ccc(F)cc3)C=CC3C(=O)N(c4ccccc4)C(=O)C32)cc1 (centres undefined) | 1.44
C[N+](C)(C)CCCC[C@@H]1NC(=O)[C@@H]2C[C@H](C(=O)NCCCCCCN)[C@H](c3cccc(OCCO)c3)N2C1=O | 0.896
Cc1ccc(S[C@]2(C(=O)NCC(F)(F)F)CC(=O)N(Cc3cc(C(F)(F)F)cc(C(F)(F)F)c3)[C@@H]2c2ccc(CO)cc2I)cc1 | -0.886
C=C[C@H]1C(C(=O)OCC)=CC[C@@H](c2ccccc2)N1S(=O)(=O)c1ccc(C)cc1 | 1.4
CCCCN1CC=CC23O[C@@H]4/C=C\CCCOC(=O)C4[C@H]2C(=O)N(CCO)[C@@H]3C1=O (some centres undefined) | 0.493
CCCCN1CC=CC23O[C@@H]4/C=C\CCC(C)OC(=O)C4[C@H]2C(=O)N(CCCO)[C@@H]3C1=O (some centres undefined) | -0.169
O=C(NCc1ccc(F)cc1)[C@H]1C[C@H]2C(=O)NCC(=O)N2[C@H]1c1ccc(O)cc1 | 1.03
CCOC(=O)C[C@H]1[C@H](OC(=O)Cc2ccc3c(c2)OCO3)[C@@H](NC(=O)c2ccc3ccccc3n2)c2cc(OCCCO)ccc2N1C(=O)c1ccccc1 | 0.348
COc1cc2c(cc1O)C(C1CC1)N(C)CC2 (centres undefined) | -1.01
COC(=O)C1=CC(CCCO)=CC(c2cccs2)N(Cc2cccc(OC(F)(F)F)c2)C=C1C(=O)OC (centres undefined) | 0.91
COCCCNC(=O)[C@@]1(Sc2ccc(C)cc2)CC(=O)N(C2Cc3ccccc3C2)[C@@H]1c1ccc(CO)cc1 | 0.52
CN(C)c1ccc(C(O)C2C=CC3C(=O)NC(=O)C3N2Nc2ccccn2)cc1 (centres undefined) | 1.34
COc1ccccc1CN1C(=O)c2ccccc2[C@](Cc2ccccc2I)(C(=O)O)[C@@H]1c1ccc(CO)cc1 | 1.42
CC(C)N1CC=CC23O[C@@H]4C=CCCOC(=O)C4[C@H]2C(=O)N(CCCO)[C@@H]3C1=O (some centres undefined) | 0.0707
COc1ccc(C(=O)Nc2ccc(CN3C(=O)[C@]4(O[C@H](CC(=O)N5Cc6ccccc6C[C@H]5CO)[C@@H]([Si](C)(C)c5ccc(OC)cc5)[C@@H]4C)c4ccccc43)cc2)cc1 | 1.33
Cn1cccc1C(O)C1C=CC2C(=O)N(c3ccccc3)C(=O)C2N1Nc1ccccc1 (centres undefined) | 1.09
CCOC(=O)C[C@H]1[C@H](OC(=O)c2cc3ccccc3oc2=O)[C@@H](NC(=O)CC(C)C)c2cc(OCCCO)ccc2N1C(=O)c1ccc2ccccc2n1 | 1.05
CC[C@@H]1C=C(C(=O)O)[C@H](c2ccccc2)N1S(=O)(=O)c1ccc(C)cc1 | 0.807
C=CC[C@@H](OC(=O)Nc1ccc(SC)cc1)c1ccc(O)c(F)c1 | -0.148

Tested on: not listed separately
Experiment: hepatitis C replication reporter changes, two-sided – Huh7 cells, luciferase reporter, HCV replication inhibitor project, primary screen (AID 1109);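 further: huh7 hepatoma cells harbouring a luciferase neomycin HCV replicon reporter; luciferase luminescence as measure of HCV replicon replication; test concentration not given here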
Conditions: Huh7 HCV replicon luciferase reporter, 48 h; higher = more signal

SMILES | z-score
C[C@@H]1NC(=O)[C@@H](Cc2ccccc2)NC(=O)[C@@]23C(=O)N[C@@H](Cc4ccccc4)C2[C@H](C)[C@@]2(C)O[C@H]2C3/C=C/C/C=C\CNC1=O (some centres undefined) | -0.857
COc1cccc(C)c1NC(=O)O[C@H]1[C@H](OC(=O)Nc2ccc3c(c2)OCO3)[C@@H](OC(=O)Nc2ccc3c(c2)OCO3)[C@@H](OC)O[C@@H]1CO | 0.658
C=C(COC)/C(=C/C[C@H](OC(=O)c1ccncc1)c1ccc(CO)o1)c1cnc2ccccc2c1 | -0.403
CC(C)=C1C(=O)C(c2ccccc2)=C2CN3C(=O)N(CCc4ccccc4)C(=O)[C@]3(Cc3ccc(C(F)(F)F)cc3)[C@H]21 | -0.508
CCCCNC(=O)c1ccc(C#CC(C)(C)C)c(OC(C)=O)c1 | -0.196
C=CCC(OC(C)=O)[C@@H]1[C@@H](N(Cc2cccc3ccccc23)C(=O)Cc2ccc(OC)cc2)c2cc(OCCCO)ccc2N1C(=O)c1ccc(-c2ccccc2)cc1 (some centres undefined) | 0.321
COc1cc(NN2C(C(O)c3ccc(N(C)C)cc3)C=CC3C(=O)N(c4ccccc4)C(=O)C32)cc(OC)c1OC (centres undefined) | -0.99
CCCC[C@@H](O)C1=C(COC)C[C@H]2C(=O)N(C)C(=O)[C@H]2[C@H]1CO | -0.338
CC1CC/C=C\[C@H]2OC34C=CCN(c5ccc6ccccc6c5)C(=O)[C@H]3N(CCCO)C(=O)[C@@H]4C2C(=O)O1 (some centres undefined) | 0.197
CC(C)C(CO)N1C(=O)[C@@H]2[C@H]3C(=O)OCC=C[C@H]3OC23C=CCN(c2ccc(Cl)cc2)C(=O)[C@@H]13 (some centres undefined) | -0.665
CCCN1C(=O)[C@@]2(Cc3ccccc31)N=C(c1ccc(OCCCO)cc1)O[C@H]2c1ccccc1 | -2.52
O=C(O)[C@@H]1[C@@H]2C(=O)N(c3ccccc3)C(=O)[C@@H]2C[C@@H]1Sc1ccccc1 | 0.0105
COCCOC(=O)N1C(=O)[C@@]2(c3cc(C#CCNC(N)=O)ccc31)[C@H](C(N)=O)[C@H]1C(=O)O[C@H](c3ccccc3)[C@H](c3ccccc3)N1[C@@H]2c1ccccc1OCCO | -0.814
COC(=O)[C@@]1(Cc2ccc(OC)cc2)[C@H]2c3cc(C(=O)N4CCCC4)n(CCO)c3C[C@H]2CN1C(=O)c1ccccc1 | -0.474
C[N+](C)(C)CCCCCCNC(=O)[C@@H]1C[C@@H]2C(=O)N3CCC[C@H]3C(=O)N2[C@@H]1c1ccc(O)cc1 | 0.501
O=C1O[C@@H](c2ccccc2)[C@@H](c2ccccc2)N2[C@@H](c3ccc(O)cc3)[C@]3(C(=O)Nc4ccc(C#CCCO)cc43)[C@@H](C(=O)N3CCN(c4ncccn4)CC3)[C@H]12 | -0.671
CC(C)c1ccc(NN2C(C(O)c3ccc(F)cc3)C=CC3C(=O)N(c4ccccc4)C(=O)C32)cc1 (centres undefined) | -0.619
C[N+](C)(C)CCCC[C@@H]1NC(=O)[C@@H]2C[C@H](C(=O)NCCCCCCN)[C@H](c3cccc(OCCO)c3)N2C1=O | -0.0759

SMILES | z-score
Cc1ccc(S[C@]2(C(=O)NCC(F)(F)F)CC(=O)N(Cc3cc(C(F)(F)F)cc(C(F)(F)F)c3)[C@@H]2c2ccc(CO)cc2I)cc1 | -0.964
C=C[C@H]1C(C(=O)OCC)=CC[C@@H](c2ccccc2)N1S(=O)(=O)c1ccc(C)cc1 | -2.78
CCCCN1CC=CC23O[C@@H]4/C=C\CCCOC(=O)C4[C@H]2C(=O)N(CCO)[C@@H]3C1=O (some centres undefined) | -0.219
CCCCN1CC=CC23O[C@@H]4/C=C\CCC(C)OC(=O)C4[C@H]2C(=O)N(CCCO)[C@@H]3C1=O (some centres undefined) | -0.398
O=C(NCc1ccc(F)cc1)[C@H]1C[C@H]2C(=O)NCC(=O)N2[C@H]1c1ccc(O)cc1 | -0.0497
CCOC(=O)C[C@H]1[C@H](OC(=O)Cc2ccc3c(c2)OCO3)[C@@H](NC(=O)c2ccc3ccccc3n2)c2cc(OCCCO)ccc2N1C(=O)c1ccccc1 | -1.26
COc1cc2c(cc1O)C(C1CC1)N(C)CC2 (centres undefined) | -0.817
COC(=O)C1=CC(CCCO)=CC(c2cccs2)N(Cc2cccc(OC(F)(F)F)c2)C=C1C(=O)OC (centres undefined) | -1.88
COCCCNC(=O)[C@@]1(Sc2ccc(C)cc2)CC(=O)N(C2Cc3ccccc3C2)[C@@H]1c1ccc(CO)cc1 | -0.849
CN(C)c1ccc(C(O)C2C=CC3C(=O)NC(=O)C3N2Nc2ccccn2)cc1 (centres undefined) | -0.125
COc1ccccc1CN1C(=O)c2ccccc2[C@](Cc2ccccc2I)(C(=O)O)[C@@H]1c1ccc(CO)cc1 | -0.127
CC(C)N1CC=CC23O[C@@H]4C=CCCOC(=O)C4[C@H]2C(=O)N(CCCO)[C@@H]3C1=O (some centres undefined) | -1.15
COc1ccc(C(=O)Nc2ccc(CN3C(=O)[C@]4(O[C@H](CC(=O)N5Cc6ccccc6C[C@H]5CO)[C@@H]([Si](C)(C)c5ccc(OC)cc5)[C@@H]4C)c4ccccc43)cc2)cc1 | -3.58
Cn1cccc1C(O)C1C=CC2C(=O)N(c3ccccc3)C(=O)C2N1Nc1ccccc1 (centres undefined) | -0.36
CCOC(=O)C[C@H]1[C@H](OC(=O)c2cc3ccccc3oc2=O)[C@@H](NC(=O)CC(C)C)c2cc(OCCCO)ccc2N1C(=O)c1ccc2ccccc2n1 | -0.359
CC[C@@H]1C=C(C(=O)O)[C@H](c2ccccc2)N1S(=O)(=O)c1ccc(C)cc1 | -1.33
C=CC[C@@H](OC(=O)Nc1ccc(SC)cc1)c1ccc(O)c(F)c1 | 0.56
